Laboratory results taken from PubChem BioAssay (NCATS).
Inconclusive results are not listed. Entries that show only a call come without a potency. Active and inactive are the calls of the source. Calls follow the shape of the dose curve; as a rule, active = well fitted inhibition curve with a large enough effect; inconclusive = small, poorly fitted or top-dose-only effect; inactive = no such curve, though single readings can be large or run the other way.

Assay: qHTS for Inhibitors of the Aldehyde Dehydrogenase Family (ALDH1A2, ALDH1A3, ALDH2, ALDH3A1) (AID 2061307); also: nearly all actives have a fitted effect of over 50% in size; as to potency: test system not described further here
Potency is read from the fitted curve at half-maximal effect.

Row | SMILES | Potency
1 | Cc1c(P(=S)(c2ccccc2)c2ccccc2)[n+]2ccccc2n1C/C=C/c1ccc(Cl)cc1 | inactive
2 | Cc1ccc(CNS(=O)(=O)c2ccc3c(c2)CN(C(=O)c2cccnc2)CC3)o1 | inactive
3 | COc1ccc(-n2ncc3c2CCCC3NC(=O)CN(C)C)cc1 (centres undefined) | inactive
4 | N[C@H](CCC(=O)Nc1cccc(-c2nn3c(=O)cc(N4CCNCC4)nc3s2)c1)C(=O)O | inactive
5 | N#CCc1c(Cc2ccc(S(N)(=O)=O)cc2)c(-c2ccccc2)nn1-c1nc(C(=O)O)cs1 | inactive
6 | COc1ccc(-c2nnc(SCC(=O)Nc3ccc(C(C)=O)cc3)o2)cc1 | inactive
7 | C=Cc1cc(NC(=O)CN)cc(-c2nn3c(=O)cc(N4CCNCC4)nc3s2)c1 | inactive
8 | Brc1ccc(CN2CCC(N(CCc3ccccc3)Cc3ccccc3)CC2)cc1 | inactive
9 | CCN1C(=O)c2ccccc2S(=O)c2ccc(C(=O)NCc3ccccc3Cl)cc21 (centres undefined) | 12.7 µM (active)
10 | CCN1CCN(C(=S)c2ccc([N+](=O)[O-])cc2)CC1 | inactive
11 | CN(C)c1ccc(NC(=O)c2cn(-c3ccccc3)nn2)cn1 | inactive
12 | O=C(c1cc(-c2ccccc2Cl)nc2ccccc12)N1CCN(c2ccccc2O)CC1 | inactive
13 | COCCn1cc(NC(=O)CSC(C)C)ccc1=O | inactive
14 | C[S+](=O)([O-])c1ccc(-c2nnc3ccc(C(=O)NCc4cccs4)cn23)cc1 | inactive
15 | CC(Sc1nc2nn(C3COC3)cc2c(=O)n1-c1ccccc1)c1ccccn1 (centres undefined) | inactive
16 | CC(=O)Nc1ccc(NC(=O)c2sc(COc3ccc(F)cc3)nc2C)cc1 | inactive
17 | O=C(O)c1csc(-n2[nH]c(-c3ccc(F)c(F)c3)cc2=O)n1 | inactive
18 | COc1ccc(-n2c(C)cc(C3=NNC(=NC4CC4)SC3)c2C)cc1 | 4.49 µM (active)
19 | Cc1occc1C(=O)N1CCc2cc(-c3nc(NC(=O)Cc4ccc5c(c4)OCO5)sc3C)ccc21 | 7.08 µM (active)
20 | O=C(Nc1ccccc1C(=O)Nc1cccc(C(F)(F)F)c1)c1ccc(Cl)cc1 | inactive

Row | SMILES | Potency
21 | NC(=O)Nc1ccc(CNC(=O)C2Cc3ccccc3O2)cc1 (centres undefined) | inactive
22 | Cc1ccc(N(C)S(=O)(=O)c2ccc(-c3cnc(C4CC4)o3)cc2)cc1 | inactive
23 | Cc1c(P(=S)(c2ccccc2)c2ccccc2)[n+]2ccccc2n1C/C=C/c1ccc(Br)cc1 | inactive
24 | O=C1C(=O)N(Cc2ccccc2)c2ccccc21 | 1.79 µM (active)
25 | CCc1ccc(NC(=O)Cn2c(=O)n(-c3ccccc3)c(=O)c3ccc(C(=O)NCc4ccc5c(c4)OCO5)cc32)cc1 | inactive
26 | O=C([C@@H](NS(=O)(=O)c1ccc2[nH]c(=O)ccc2c1)c1ccccc1)N(Cc1ccco1)Cc1cccs1 | inactive
27 | O=C1c2ccccc2-c2nnc(-c3ccncc3)cc21 | inactive
28 | O=C(Nc1ccc(S(=O)(=O)N2CCOCC2)cc1)c1ccc(CN2Cc3ccccc3C2)cc1 | 0.316 µM (active)
29 | CN1CCN(c2ccc3ncc(Nc4ccc(Cl)c(C(F)(F)F)c4)n3n2)CC1 | 28.2 µM (active)
30 | NC(=O)c1ccc(OCc2nc(-c3ccc(C(F)(F)F)cc3)no2)cc1 | inactive
31 | COCc1ccc(-c2nn(Cc3ccccc3)c3ccccc23)o1 | 11.3 µM (active)
32 | CCN(CC)C(=O)c1ccc(Nc2ncnc3sc(C)c(C)c23)cc1 | 6.31 µM (active)
33 | O=C(NC1CCCC1)c1csc(N2CCN(c3cccc(Cl)c3)CC2)n1 | 3.16 µM (active)
34 | Cc1nnc(NCc2ccc(Cl)cc2)o1 | 8.96 µM (active)
35 | O=C(NCc1ccccc1Cl)c1csc(N2CCN(c3ccc(F)cc3)CC2)n1 | 2.51 µM (active)
36 | CC(=O)Nc1cccc(C(=O)Nc2nc(-c3ccc4c(c3)CCC(=O)N4)cs2)c1 | inactive
37 | COc1cc(O)c(C(CC(=O)N2CC(C)CC(C)C2)c2ccc(S(=O)(=O)N(C)C)cc2)c(OC)c1 (centres undefined) | inactive
38 | CC(C)Oc1ccccc1NC(=O)N1CCN(c2ccccc2)CC1 | inactive
39 | COc1ccc(OC)c(NC(=O)c2cc(C3CC3)nc3c2c(C)nn3-c2ccc(C)cc2)c1 | inactive
